Compounds with a hit are over-represented: about 3.2% of the library has one in this group of screens.
GDH-TPI counter: GDH-TPI coupling enzyme inhibitors, primary screen, artefact control for M. tuberculosis FBA inhibitor project, biochemical, absorbance, full deck. inhibition, % at 4.8 µM. 360,000 compounds, 1.2% hits. GDH-TPI coupled enzyme counterscreen, NADH absorbance. AID 588335, 2011; in the data active = inhibition above about 30%;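 also: 0% = DMSO wells and 100% = wells lacking the enzyme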
Yp Topo-I inh: Yersinia pestis topoisomerase I inhibitors, primary screen, biochemical, cleavage product accumulation, plate reader, single point. Y. pestis Topo-I cleavage product accumulation. DNA topoisomerase I (Yersinia pestis CO92). 360,000 compounds, 0.064% hits. activity, % at 10 µM. AID 504884, 2011; in the data active = activity above about 50%, passing the limit was not always enough
TcdB inh: TcdB glycohydrolase inhibitors, primary screen, biochemical, single point, plate reader | Toxin B (Clostridioides difficile), P18177 | TcdB glycohydrolase enzymatic assay | inhibition, % at 9.99 µM | 350,000 compounds, 0.24% hits; in the data active = inhibition above about 10%
PrPC surface inh: inhibitors of human cell surface prion protein PrPC, primary screen, cell-based, TR-FRET; inhibition, % at 13.8 µM; 370,000 compounds, 0.43% hits; AID 720596, 2013; Major prion protein (Homo sapiens), P04156; TR-FRET read-out; in the data active = inhibition above about 24%; also: 0% = median of the test wells and 100% = reference compound wells
Mtb FBA inh: Mtb FBA enzyme inhibitors, primary screen, biochemical, fluorescence, strain H37Rv; Fructose-bisphosphate aldolase (Mycobacterium tuberculosis (strain ATCC 25618 / H37Rv)), …; purified M. tuberculosis FBA, fluorescence read-out; inhibition, % at 1 µM; 360,000 compounds, 2.3% hits; in the data active = inhibition above about 27%;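 also: 0% = vehicle and 100% = reference inhibitor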
Active calls of the source: *; x = no result given; + = active, no number.

SMILES	GDH-TPI counter	Yp Topo-I inh	TcdB inh	PrPC surface inh	Mtb FBA inh
CCNC(=S)N/N=C(\C)c1cc2ccccc2o1	47*	1	x	0	-4
O=C(NC[C@H]1CC[C@H]2[C@H](CN2Cc2cccc(Cl)c2)O1)C1CCOCC1	x	x	0	x	x
CCCC(=O)N1CCC2(CC1)CN(C(=O)CC1CC1)[C@H](CO)c1c2c2ccc(OC)cc2n1C	x	x	0	x	x
CC(=O)Nc1ccc(O)cc1	1	0	25*	7	-1
O=C(CSc1ccccc1)Nc1ccc(-c2nc3ccccc3[nH]2)cc1	9	4	x	7	0
C[C@@H]1CN([C@H](C)CO)S(=O)(=O)c2ccc(-c3ccccc3F)cc2O[C@@H]1CN(C)Cc1ccncc1	x	x	0	x	x
Cc1cccc(NC(=O)CSCC(=O)NCc2cccc(C(F)(F)F)c2)c1	-12	6	2	4	0
CC(=O)Nc1ccc(S(=O)(=O)Nc2nc3ccccc3nc2-n2ccc(=NC(=O)c3ccc(F)cc3)cc2)cc1	8	8	16*	-17	3
Cc1noc(C)c1S(=O)(=O)Nc1cccc2c1O[C@H](CN(C)C(=O)Nc1ccc(C(F)(F)F)cc1)[C@H](C)CN([C@H](C)CO)C2=O	x	x	4	x	x
CCN1[C@@H]2c3ccc(-c4ccccc4F)c(=O)n3C[C@H]1[C@H](CO)[C@H]2C(=O)N1CCCCC1	x	x	1	x	x
O=C1CSC(=S)N1/N=C/c1cccnc1	57*	-5	-3	-3	-4
C[C@H](O)[C@H](O)[C@H]1CNc2nc(N)[nH]c(=O)c2N1	18	3	0	-4	73*
COc1cccc(NC(=O)N[C@@H]2C=C[C@@H](CC(=O)Nc3ccc(-c4ccccc4)cc3)O[C@@H]2CO)c1	x	x	1	x	x
N#Cc1c(C(F)(F)F)cc(-c2ccc(F)cc2)[nH]c1=O	7	1	1	-2	142*
Cc1nn(C)cc1/C=C/C(=O)c1ccccc1	36*	4	x	-6	0
COC(=O)c1[nH]c2cc(OC)c(OC)cc2c1NC(=O)c1cccc(OC)c1	32*	-1	x	-3	-2
COc1ccc(CN(C)C[C@H]2Oc3ccc(NS(C)(=O)=O)cc3CC(=O)N([C@H](C)CO)C[C@@H]2C)cc1	x	x	0	x	x
CCCNC(=O)N1CC(=O)N2[C@H](C1)[C@H](c1ccc(-c3ccc(C)cc3)cc1)[C@@H]2CO	x	x	0	x	x
O=C1C=CN(Cc2ccccc2)C(c2ccccc2)C1 (stereo unspecified)	35*	4	x	12	-3
O=C(O)c1ccc(N/N=C/C=C/c2ccccc2[N+](=O)[O-])cc1	39*	-1	-1	4	-7
CO[C@@H]1CN(C)C(=O)c2cc(NC(=O)C3CC3)ccc2OC[C@H](C)NC[C@H]1C	x	x	-1	x	x
O=S(=O)(Nc1nc2ccccc2nc1N1CCc2ccccc2C1)c1ccc(Br)cc1	18	-7	x	-32	126*
COc1ccc(NC(=O)c2cc(S(=O)(=O)N3CCc4ccccc43)cn2C)cc1OC	5	30	16*	5	-2
Cc1ccc(C)c(-n2c(=O)c(C#N)cc3c(=O)n4ccccc4nc32)c1	4	3	2	-10	133*
COc1ccccc1-c1ccc2n(c1=O)C[C@@H]1[C@@H](CO)[C@H](C(=O)NCc3ccccn3)[C@H]2N1C	x	x	0	x	x
SMILES	GDH-TPI counter	Yp Topo-I inh	TcdB inh	PrPC surface inh	Mtb FBA inh
O=C(NCC[C@@H]1CC[C@@H](NS(=O)(=O)c2ccc(F)cc2)[C@H](CO)O1)Nc1ccc(F)cc1	x	x	0	x	x
COc1cc(C=C2NC(=O)NC2=O)ccc1O	35*	-2	4	-16	4
N=c1c(S(=O)(=O)c2ccc(Cl)cc2)cc2c(=O)n3ccccc3nc2n1Cc1cccnc1	2	10	x	x	1
CCCc1[nH]n(-c2ccc([N+](=O)[O-])cc2)c(=O)c1C=NCCCn1ccnc1	32*	-7	1	-9	-1
CO[C@@H]1CN(C)C(=O)c2ccc(NC(=O)C3CC3)cc2OC[C@@H](C)N(Cc2nccs2)C[C@H]1C	x	x	-1	x	x
CC1CC(C)C[N+](=C2C=C(N3CCCC3)CC(C)(C)C2)C1 (stereo unspecified)	29	11	0	13	2
CCOc1ccc(-c2nc(S(=O)(=O)c3ccccc3)c(N3CCC(C(N)=O)CC3)o2)cc1	4	3	1	5	2

Bioassay records: PubChem BioAssay, several laboratories
